Assay results reported in the supplement of paper PMC6555819.

What follows are sequences tested on VDR:RXRa (NR concentration 270 nM, RXRa partner concentration 90 nM) (assay: PBM binding z-score (relative to random genomic background probes); higher = stronger binding; sequences stand for … in GC…GCGATTGACAGCGTAGAATGAAGG).
Description: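 Protein-binding microarray (Agilent 4x180K custom design, double-stranded 60-nt probes: 5' GC cap, 34-nt variable region, 24-nt constant primer region; full probe sequence given). Purified or IVT nuclear receptor:RXRα heterodimers (3:1 NR:RXRα, mostly 270:90 nM) or homodimers were incubated for 1 h in PBS with 2% milk and no ligand, then detected with Alexa488 antibodies. Fluorescence from o1-orientation probes (~5 replicates averaged) was converted to z-scores against 500 random hg19 background probes. Variable regions are seed direct-repeat (DR0–DR5) sites, all their single-nucleotide variants and half-site ablations.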
CCTACTGAGCCACGAAAGGTCATTGATTCAGTGA gave a PBM binding z-score of 3.97.
AGTCAAAGTTCAGGACGAGGTAACGCAAAGCACG showed a PBM binding z-score of 2.89.
Sequence CCGAGTAGGATATGGGGCATTCAGGCAACGGTGA has a PBM binding z-score of -0.284.
In the case of ACTTACGGGTCAACGTGGTTATAGCACGCGTATA, the PBM binding z-score is reported as 4.96.
With TAGCCTGGGTCAGATCGGGCCAGTATACGCTATA the PBM binding z-score was 0.452.
For TGACCAAGGTGAAGGTCGTTGATCCCTCTGTAGA, the PBM binding z-score was 1.43.
ATCTCTAGGTAAAGTTGAGTGAAAGATCGATAGA gave a PBM binding z-score of 0.152.
GCGACTGGGGCATCAGCAGCTTACCATAACTTAA gave a PBM binding z-score of -0.708.
CAACCTAGGTCAAGGTCAAAGTCGGTTTGTGCCA was tested, and the PBM binding z-score was 5.45.
ATATGTACGTTATCGGGTCATTCAGTTTGCGCAT was tested, and the PBM binding z-score was 5.03.
Sequence CCTACTGGGCCACGAAAGGTCATTAATTCAGTGA has a PBM binding z-score of 3.74.
Work on TCTTGTAGATCCACAGGAGGTTAAGAAAGATCGA yielded a PBM binding z-score of 0.74.
Sequence GATCGGAGGACAAGGTCAGAGCTTTGTCCGTAGA has a PBM binding z-score of 1.44.
Sequence CAAACTGGGTCAAAGGTCAAAGTCGAGCCAACCA has a PBM binding z-score of 6.65.
CCTGCTAGGCCATGGTCAGCTAATCTACAGTATG was tested, and the PBM binding z-score was -0.543.
With TCGAGTAGGTTAGGGGCATTCATAATGGCGTCGA the PBM binding z-score was 0.655.
Work on GTAGACAGGTGAAACGCAGGTAACTCAGGGTGGC yielded a PBM binding z-score of -0.214.
Work on CCTTACGGGTCACGAGGTGATAGCACGACGAGCG yielded a PBM binding z-score of 4.18.
With ACTAGCAGGCCAAGTTTGGGTTACTCAAACAAAG the PBM binding z-score was -0.254.
Work on TATAGAGGGTCAAAGGCCAGAGTACGAATGTCGA yielded a PBM binding z-score of 3.83.
For CAGCCTAGGTCCGGGCCAGTATAGGAGGAACGTT, the PBM binding z-score was -0.982.
TCTAGTTGGTCAAAGGTCACAAACTCGAAATGCG was tested, and the PBM binding z-score was 5.17.
CCTTACGGGTTACGAGGTTATAGCACGACGAGCG showed a PBM binding z-score of 2.36.
With CCGAGTAGGTTATGCGGCATTCAGGCAACGGTGA the PBM binding z-score was -0.251.
Work on TCATCTAGGTAAATGCTAGGTGAAAGTCCGATCT yielded a PBM binding z-score of 0.555.
CCTGCTAGGTCATGTTCAGCTAATCTACAGTATG gave a PBM binding z-score of 1.48.
Work on CTCGAAAGGTCGTGCGCAGGTGAGTATACCAAAC yielded a PBM binding z-score of 3.64.
CGTCCAAGGTCAGCAGGACAGTGAAAGCGACGTG was tested, and the PBM binding z-score was 2.42.
In the case of ACTAGTTGGTCAGCTGAGTTCACACACAATTCGG, the PBM binding z-score is reported as 4.81.
TTACCCAGGTGAAGGTCGTTGATCCCTCTGTAGA gave a PBM binding z-score of 1.05.
Sequence TAGCCTAGGTCATGGGCCAGTATACCACGCGAAC has a PBM binding z-score of 1.97.
AGAACGAGGGCAATGAGTCGATAGCACGGGTGGC was tested, and the PBM binding z-score was 2.39.
With AGAACGAGGGCACGCCGAGTTGATAGCAGAGTAG the PBM binding z-score was 2.27.
In the case of CGAACTAGGTCATTGACAGGACAGCGAATAGTAA, the PBM binding z-score is reported as 2.05.
Work on CCTTACGGGTCCCGAGGTTATAGCACGACGAGCG yielded a PBM binding z-score of 0.198.
Work on CGTTACGGGTCACTCCAGGTTATAGCATCGGAGT yielded a PBM binding z-score of 4.5.
In the case of GGAACGAGGGCATTCGAGTTGATAGTATGGCGAT, the PBM binding z-score is reported as 4.13.
Work on CCTACTGGGCCATTCAGAGTTCATTGATCATATG yielded a PBM binding z-score of 3.5.
In the case of CCTACTGGGCCAAAAAGGTCATTCATGCCGATAA, the PBM binding z-score is reported as 4.88.
ATCGAAAGGTCGAGAGGTGAGTATACAGAAAGGC was tested, and the PBM binding z-score was 2.73.
